# In paper PMC5700166:
# Substitutions are numbered along the chain they refer to.
# Assays:
# Test in all cases: protein-binding microarray (PBM); PBM: ~300 nM protein, 6 mM HEPES pH 7.8, 80 mM KCl, 0.5 mM EDTA, 0.5 mM EGTA, 6% glycerol, 35 ng/ul poly-dIdC, 1% milk, 1 h, room temperature; Ap Aiptasia and Nv Nematostella (sea anemones) / Co Capsaspora / Aq Amphimedon (sponge) / Dm Drosophila / Hu human; RHD is the Rel homology domain; high values mean tight binding
# Settings in all cases: dsDNA, one strand shown
# [1] = biological target: T1, GST-Nv-NF-kB (Ser allele) (Nematostella vectensis, UniProt A7UNT2 2-411)
# T1 sequence: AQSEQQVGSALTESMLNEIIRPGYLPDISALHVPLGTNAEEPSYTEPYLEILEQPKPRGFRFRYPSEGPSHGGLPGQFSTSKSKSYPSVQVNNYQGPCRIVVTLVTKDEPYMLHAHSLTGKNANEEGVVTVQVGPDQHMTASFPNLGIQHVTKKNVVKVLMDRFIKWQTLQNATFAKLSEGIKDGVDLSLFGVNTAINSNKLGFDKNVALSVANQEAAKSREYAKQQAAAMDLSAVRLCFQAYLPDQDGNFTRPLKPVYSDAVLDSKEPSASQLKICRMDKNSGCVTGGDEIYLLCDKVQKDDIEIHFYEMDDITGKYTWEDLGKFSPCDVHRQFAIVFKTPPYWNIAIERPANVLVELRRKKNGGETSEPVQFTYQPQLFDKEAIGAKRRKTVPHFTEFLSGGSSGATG
# GST-Aq-NF-kB = biological target: T2, GST-Aq-NF-kB (Amphimedon queenslandica, UniProt A9Y5G7 2-389)
# T2 sequence: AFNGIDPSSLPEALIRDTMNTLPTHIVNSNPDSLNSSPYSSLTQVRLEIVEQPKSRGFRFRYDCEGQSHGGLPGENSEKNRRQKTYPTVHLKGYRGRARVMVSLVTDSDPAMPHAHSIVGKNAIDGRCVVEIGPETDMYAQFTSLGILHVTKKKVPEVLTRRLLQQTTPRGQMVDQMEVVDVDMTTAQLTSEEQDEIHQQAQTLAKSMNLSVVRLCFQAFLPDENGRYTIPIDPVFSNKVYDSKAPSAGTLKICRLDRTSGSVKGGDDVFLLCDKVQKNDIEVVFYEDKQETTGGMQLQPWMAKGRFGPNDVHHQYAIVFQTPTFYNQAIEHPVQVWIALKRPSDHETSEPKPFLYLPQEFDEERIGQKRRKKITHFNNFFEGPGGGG
# GST-Hu-p50 = GST-Hu-p50 (Homo sapiens, UniProt P19838 7-356)
# Chain of GST-Hu-p50 (P19838 7-356): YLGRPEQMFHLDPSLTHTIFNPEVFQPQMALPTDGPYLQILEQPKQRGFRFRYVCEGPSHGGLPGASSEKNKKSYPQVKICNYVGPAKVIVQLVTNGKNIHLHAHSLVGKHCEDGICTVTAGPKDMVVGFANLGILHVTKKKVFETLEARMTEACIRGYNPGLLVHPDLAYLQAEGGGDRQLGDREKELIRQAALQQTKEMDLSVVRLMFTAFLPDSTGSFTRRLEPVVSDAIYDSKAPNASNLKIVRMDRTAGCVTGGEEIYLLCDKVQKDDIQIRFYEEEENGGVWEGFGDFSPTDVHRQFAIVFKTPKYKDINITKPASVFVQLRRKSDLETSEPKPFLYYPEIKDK
# GST-Dm-Relish = biological target: T3, GST-Dm-Relish (Drosophila melanogaster, UniProt Q94527 99-473)
# T3 sequence: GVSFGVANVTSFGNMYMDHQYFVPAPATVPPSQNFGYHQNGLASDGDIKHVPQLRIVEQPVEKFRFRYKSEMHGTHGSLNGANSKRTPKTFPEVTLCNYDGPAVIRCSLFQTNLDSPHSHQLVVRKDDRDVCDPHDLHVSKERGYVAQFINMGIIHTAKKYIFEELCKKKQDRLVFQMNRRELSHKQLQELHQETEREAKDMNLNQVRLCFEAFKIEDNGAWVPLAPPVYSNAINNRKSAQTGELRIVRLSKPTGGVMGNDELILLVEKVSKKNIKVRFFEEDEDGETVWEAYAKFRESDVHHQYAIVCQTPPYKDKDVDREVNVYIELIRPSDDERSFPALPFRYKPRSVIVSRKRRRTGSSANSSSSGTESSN
# GST-Ap-NF-kB RHD = biological target: T4, GST-Ap-NF-kB RHD (Exaiptasia pallida (Aiptasia), UniProt A0A913YAJ5 2-422)
# T4 sequence: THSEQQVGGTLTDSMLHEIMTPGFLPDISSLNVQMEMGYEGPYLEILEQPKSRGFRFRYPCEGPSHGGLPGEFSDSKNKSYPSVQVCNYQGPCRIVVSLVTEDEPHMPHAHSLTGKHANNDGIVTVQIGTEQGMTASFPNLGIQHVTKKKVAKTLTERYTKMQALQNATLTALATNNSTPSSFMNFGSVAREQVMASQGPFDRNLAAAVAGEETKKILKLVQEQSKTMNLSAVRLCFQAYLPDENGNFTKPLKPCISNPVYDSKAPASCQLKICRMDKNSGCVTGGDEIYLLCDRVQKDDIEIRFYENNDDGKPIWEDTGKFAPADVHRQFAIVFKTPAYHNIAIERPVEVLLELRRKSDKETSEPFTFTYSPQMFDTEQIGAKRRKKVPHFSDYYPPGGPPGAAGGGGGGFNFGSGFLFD
# GST-Co-NF-kB = biological target: T5, GST-Co-NF-kB (Capsaspora owczarzaki, UniProt F1ARL5 200-546)
# T5 sequence: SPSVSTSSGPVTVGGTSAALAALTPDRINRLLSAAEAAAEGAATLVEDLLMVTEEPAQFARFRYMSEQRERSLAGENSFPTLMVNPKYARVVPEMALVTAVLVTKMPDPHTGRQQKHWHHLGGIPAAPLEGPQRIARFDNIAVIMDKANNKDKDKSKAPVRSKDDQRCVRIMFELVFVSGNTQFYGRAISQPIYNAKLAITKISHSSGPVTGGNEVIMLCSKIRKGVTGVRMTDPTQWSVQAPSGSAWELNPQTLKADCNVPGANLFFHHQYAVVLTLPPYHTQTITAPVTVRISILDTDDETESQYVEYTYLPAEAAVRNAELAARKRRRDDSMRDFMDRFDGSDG
# [2] = biological target: T6, GST-Nv-NF-kB (Cys allele) (Nematostella vectensis, UniProt E5G601 2-411)
# T6 sequence: T1 sequence with R21Q, S66C, N207S, Q215E, A217V, K225E, E268A, E399D
Sequence,binding signal [1] [z-score],binding signal (GST-Aq-NF-kB) [z-score],binding signal (GST-Hu-p50) [z-score],binding signal (GST-Dm-Relish) [z-score],binding signal (GST-Ap-NF-kB RHD) [z-score],binding signal (GST-Co-NF-kB) [z-score],binding signal [2] [z-score]
CCGATTAACATCAAGAATTTTCCTGATGTTAATCGGGTCTTGATTCGCTTGACGCTGCTG,1.03,1.12,1.25,–,–,–,–
CCGATTAACATCAAGGTTTTTCCTGATGTTAATCGGGTCTTGATTCGCTTGACGCTGCTG,1.62,2.97,1.61,3.17,–,–,–
CCGATTAACATCAGACCCCCCCCTGATGTTAATCGGGTCTTGATTCGCTTGACGCTGCTG,–,4.8,4.03,4.7,5.15,4.59,–
CCGATTAACATCACCGGAAATTCTGATGTTAATCGGGTCTTGATTCGCTTGACGCTGCTG,1.39,2.51,2.29,1.78,–,–,1.22
CCGATTAACATCATTCCCGGAAATGATGTTAATCGGGTCTTGATTCGCTTGACGCTGCTG,2.61,2.67,1.79,1.05,–,2.37,3.35
CCGATTAACATCAGTTTCCCAAATGATGTTAATCGGGTCTTGATTCGCTTGACGCTGCTG,3.42,1.17,1.81,1.2,–,2.19,2.56
CCGATTAACATCAAAAAATTTCCTGATGTTAATCGGGTCTTGATTCGCTTGACGCTGCTG,1.31,2.22,2.27,2.34,–,–,–
CCGATTAACATCAAAAATTACCATGATGTTAATCGGGTCTTGATTCGCTTGACGCTGCTG,3.14,1.73,2.52,3.14,–,–,1.73
CCGATTAACATCAGTTTGGGAAATGATGTTAATCGGGTCTTGATTCGCTTGACGCTGCTG,2.26,1.19,1.46,–,–,2.36,2.49
CCGATTAACATCAGGATTTGCCCTGATGTTAATCGGGTCTTGATTCGCTTGACGCTGCTG,–,3.5,1.37,–,–,–,1.25
CCGATTAACATCATTCCGGGAAATGATGTTAATCGGGTCTTGATTCGCTTGACGCTGCTG,3.44,1.95,1.99,–,–,2.74,2.87
CCGATTAACATCAAGGAATTTTCTGATGTTAATCGGGTCTTGATTCGCTTGACGCTGCTG,–,2.26,1.18,1.93,–,–,1.08
CCGATTAACATCAGTGGGAAACATGATGTTAATCGGGTCTTGATTCGCTTGACGCTGCTG,1.79,2.03,1.25,–,–,3.12,1.93
CCGATTAACATCAGGGAGTACACTGATGTTAATCGGGTCTTGATTCGCTTGACGCTGCTG,–,1.84,1.1,1.58,1.96,1.03,–
CCGATTAACATCAAATTTCCGGGTGATGTTAATCGGGTCTTGATTCGCTTGACGCTGCTG,1.31,1.44,1.02,–,–,1.32,–
CCGATTAACATCAAGGGCTTTCCTGATGTTAATCGGGTCTTGATTCGCTTGACGCTGCTG,–,3.6,1.47,2.98,1.28,–,–
